Bioassay records from PubChem.
Sampled rows, rich in hits. Any-hit rate of the full collection: about 7.5%.
ELG1 genotox – induces genotoxicity in HEK293T cells with luciferase-tagged ELG1; Potency, µM (titrated, usually from 46 µM), actives largely listed as activators; HEK293T ELG1-luciferase reporter, luminescence, 16 h; AID 504466; actives 1.3% (n = 330,000); note: nearly all actives have a fitted effect of over 60% in size
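DMSO vehicle served as control against compound-treated ELG1-luciferase HEK293T cells; exposure lasted 16 hr at 37 °C and 5% CO2, followed by ONE-Glo luminescence detection after 30 min.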
KinaseGlo FLuc – counter-screen: inhibitors of Kinase-Glo firefly luciferase. Q27757. Kinase-Glo luciferase, ATP luminescence, 8 min. Potency, µM (titrated, usually from 38.3 µM), hits mostly inhibitors. actives 0.28% (n = 200,000). AID 1379; note: nearly all actives have a fitted effect of over 60% in size
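Luminescence was the read-out, taken after 8-minute incubation at ambient temperature. Luciferase turned over luciferin with 10 uM ATP in imidazole pH 7.2 buffer containing KCl, MgCl2, Tween 20 and BSA.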
SMN2 splice up – enhancers of SMN2 splice variant expression; actives 2.8% (n = 210,000); HEK293 SMN2-luciferase splicing reporter, luminescence, 30-36 h; Potency, µM (titrated, usually from 46.1 µM), most hits filed as activators; note: nearly all actives have a fitted effect of over 55% in size
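HEK293 cells carry an SMN2 minigene-luciferase reporter in which exon 7 inclusion puts luciferase in frame. Cells were seeded at 2000 cells/well, attached for 10-12 hours, then exposed to compounds for 30-36 hours at 37C before ONE-Glo luminescence.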
Rab9 prom act – Rab9 promoter activation | Huh7 Rab9 promoter-luciferase reporter, luminescence, 24 h | Potency, µM (doses to about 9.22 µM), actives largely listed as activators | actives 2.8% (n = 320,000) | AID 485297; note: nearly all actives have a fitted effect of over 60% in size
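Measured in stably transfected Huh7 cells bearing a Rab9 promoter–luciferase construct: 24 h compound treatment at 37 °C, followed by luminescence detection.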
NPC1 promoter act – NPC1 promoter activation. Huh7 NPC1 promoter luciferase reporter, 24 h. Potency, µM (highest dose often 9.22 µM), most hits filed as activators. actives 2.4% (n = 320,000); note: nearly all actives have a fitted effect of over 60% in size
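NPC1 promoter–luciferase Huh7 cells; 24 h compound; luminescence.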
FLuc counter – firefly luciferase modulation, counter-screen for miR-21 project; P08659; purified FLuc, Km substrates, luminescence inhibition; Potency, µM (doses to about 57.5 µM), actives largely listed as inhibitors; actives 6.9% (n = 360,000); note: nearly all actives have a fitted effect of over 55% in size
Target sequence (P08659 whole entry, looked up): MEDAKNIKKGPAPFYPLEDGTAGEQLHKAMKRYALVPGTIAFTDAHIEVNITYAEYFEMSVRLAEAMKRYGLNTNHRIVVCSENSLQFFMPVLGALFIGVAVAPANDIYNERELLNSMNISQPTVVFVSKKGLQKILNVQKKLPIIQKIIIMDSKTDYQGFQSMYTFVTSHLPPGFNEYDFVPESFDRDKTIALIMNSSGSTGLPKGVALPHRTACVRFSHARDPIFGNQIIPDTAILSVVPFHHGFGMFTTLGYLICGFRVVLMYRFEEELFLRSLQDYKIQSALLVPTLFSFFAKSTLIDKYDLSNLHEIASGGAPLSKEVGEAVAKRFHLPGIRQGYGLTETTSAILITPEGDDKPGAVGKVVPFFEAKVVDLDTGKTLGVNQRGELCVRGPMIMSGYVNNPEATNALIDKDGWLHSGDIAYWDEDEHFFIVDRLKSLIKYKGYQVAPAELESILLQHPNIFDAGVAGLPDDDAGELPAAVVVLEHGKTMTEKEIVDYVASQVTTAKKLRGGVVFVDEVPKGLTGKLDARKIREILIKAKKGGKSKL
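Biochemical qHTS of compounds, final roughly 60 µM downward over six points, against 10 nM purified firefly luciferase using Km concentrations of substrates (10 uM D-luciferin, 10 uM ATP) in Tris acetate pH 7.5 buffer; luminescence output.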
Hits are given with their value; n = inactive; u = inconclusive; x = no result given; [ ] = remark or other dose. Calls come from the whole dose curve; as a rule, active = well fitted curve in the direction sought with a large enough effect; inconclusive = small, poorly fitted or top-dose-only effect, or another doubt; inactive = no such curve, though single readings can be large; an effect the other way counts as inactive or inconclusive.

SMILES	ELG1 genotox	KinaseGlo FLuc	SMN2 splice up	Rab9 prom act	NPC1 promoter act	FLuc counter
C/C(=N\NC(=O)c1ccccc1Cl)c1c(O)n(C2CCCCC2)c(=O)[nH]c1=O	n	x	x	n	n	n
N=C(N)SCc1ccc(Cl)c2ccccc12 (tested in a mixture with another compound)	x	n[7.66 µM]	n[9.22 µM]	x	x	x
COc1ccc(C)cc1NC(=O)CN1CCN(CC(=O)Nc2ccccc2F)CC1	u	n	n	n	n	n
CCOC(=O)CSc1ncnc2c1cnn2-c1ccccc1	n	n	u	n	n	12µM
Oc1cccc(/C=N/NP(=S)(c2ccccc2)c2ccccc2)c1	n	n	n	n	n	24µM
O=C1NC(=O)N(c2ccccc2)C(=O)/C1=C/C=C/c1ccco1	n	x	x	n	n	u
CC(=O)O[C@H]1CC[C@H]2[C@@H]3CCC4=C[C@@H](C5SCCS5)[C@H](OC(C)=O)C[C@]4(C)[C@H]3CC[C@@]12C	x	n[7.66 µM]	n[9.22 µM]	x	x	x
CCCCOc1ccc(CN2CCN(CCO)CC2)cc1	u	n	n	n	n	n
Cc1cc(C=C2C(=O)NC(=S)NC2=O)c(C)n1C1CCCC1	21µM	u	n	n	n	1.5µM
CN(C)c1ccccc1	x	x	n	x	x	x
O=c1[nH]c(O)c(N=Nc2ccc(SC(F)F)cc2)c(=O)[nH]1	n	x	x	u	n	2.4µM
CCCOC(=O)[C@@H]1[C@@H](C(=O)O)[C@H]2CC[C@@H]1O2	x	n[7.66 µM]	n[9.22 µM]	x	x	x
CC[C@H](CO)Nc1nc(NCc2ccccc2)c2ncn(C(C)C)c2n1	x	n	18µM	x	x	x
CCCC[N+]12CCC(CC1)C(C(O)(c1ccccc1)c1ccccc1)C2 (stereo not given)	n	x	x	n	n	n
Cc1ccc(NC(=O)c2cc(S(=O)(=O)N3CCOCC3)c(Cl)cc2Cl)cc1	x	x	n	x	x	n
c1cc(CCN2CCCCC2)ccn1	x	n[7.66 µM]	n[9.22 µM]	x	x	x
CN1C(=O)C(=Cc2ccccc2OCc2ccc(Cl)cc2)C(=O)N(C)C1=O	u	n	u	n	n	9.5µM
Cc1cc(C=C2C(=O)N(C)C(=S)N(C)C2=O)c(C)n1C1CCCCC1	n	n	n	n	n	3.4µM
COc1ccc(C[C@@H](N)c2ccc(OC)cc2)cc1	x	n[7.66 µM]	n[9.22 µM]	x	x	x
O=C(Oc1ccc2ccccc2c1)c1ccco1	n	n	n	n	n	12µM
O=C1NC(=O)C(=Cc2cccc(OCCOc3ccccc3)c2)C(=O)N1	u	x	x	0.32µM	0.56µM	15µM
CCc1ccc(N2C(=O)NC(=O)/C(=C\c3cccn3CCOc3ccc(C(C)C)cc3)C2=O)cc1	10µM	n	n	u	n	n
Nc1ccc(Cl)cc1N	x	x	7.1µM	x	x	x
O=C(Cc1c(O)c2ccccc2oc1=O)c1ccc(F)cc1	n	x	x	u	u	3µM
C/C(=C\c1ccc(N(C)C)cc1)[N+](=O)[O-]	n	n	n	n	n	u
SMILES	ELG1 genotox	KinaseGlo FLuc	SMN2 splice up	Rab9 prom act	NPC1 promoter act	FLuc counter
c1ccc(-c2nc(N3CCOCC3)s[n+]2-c2ccccc2)cc1	n	n	n	n	n	7.6µM
COc1ccc(C=O)cc1OC	x	x	n	x	x	x
CCOP(=S)(OCC)Oc1ccc([N+](=O)[O-])cc1	x	x	n	x	x	x
CCCCCOC(=O)c1ccccc1C(=O)OCCCCC	x	x	n	x	x	x
O=C(Nc1ccccc1F)Oc1cccc(OC(=O)Nc2ccccc2F)c1	n	x	x	2.8µM	3.5µM	17µM
NCCP(=O)(O)O	x	n[7.66 µM]	n[9.22 µM]	x	x	x
N#CC(c1cccnc1)N1CCOCC1 (stereo not given)	n	x	x	n	n	n
Clc1cccc(/C=N\Nc2nccs2)c1	21µM	n	n	u	u	13µM
O=C(c1ccco1)c1cn(Cc2ccc(Cl)cc2)c2ccccc12	n	n	n	n	n	u
O=C(O)CCC(=O)NCCC1=c2ccccc2=N/C1=C\c1c(O)n(Cc2ccc(F)cc2)c(=S)[nH]c1=O	n	x	x	n	n	11µM
COc1ccc(-n2c(=S)[nH]c3c(sc(=S)n3-c3ccccc3)c2=O)c(OC)c1	n	x	x	n	n	11µM
CCC(COC(=O)NC)NC(=O)Oc1cccc(C)c1 (stereo not given)	n	n	n	n	n	n
C[C@H](CC(C#N)(c1ccccc1)c1ccccc1)N1CCCCC1	x	n[7.66 µM]	n[9.22 µM]	x	x	x
O=C(N/N=C/c1c(O)n(-c2ccccc2)c(=S)[nH]c1=O)c1ccccc1	n	x	x	n	n	u
CC[N+](=O)[O-]	x	x	n	x	x	x
COc1ccc(NC(=O)CCCn2c(=O)oc3ccccc32)cc1Cl	u	n	u	u	u	12µM
Cc1cc(N2CCCCC2)ccc1C=C1C(=O)N(C)C(=S)N(C)C1=O	n	n	n	n	n	u
c1ccc(N=Nc2ccccc2)cc1	x	n	n	x	x	x
O=C(O)c1cn(Cc2ccccc2)nc1-c1ccccc1	n	n	n	n	n	n
O=C(Oc1ccc2ccc(OC(=O)N3CCCCCC3)cc2c1)N1CCCCCC1	u	n	n	n	n	13µM
COc1ccc(N2C(=O)/C(=C/c3cc(C)n(-c4ccc(C)cn4)c3C)C(=O)NC2=S)c(OC)c1	n	n	n	n	n	27µM
Cc1ccsc1/C=C1\C(=O)NC(=S)N(C)C1=O	u	x	x	n	n	15µM
CC(C)(C)c1ccc(C(=O)C2CCCN(Cc3ccon3)C2)cc1 (stereo not given)	n	x	x	u	u	17µM
COc1ccc(NC2=NC(C)(C)CS2)cc1	u	n	11µM	u	u	u
CCOC(=O)c1ccccc1N	n	x	n	x	x	x
SMILES	ELG1 genotox	KinaseGlo FLuc	SMN2 splice up	Rab9 prom act	NPC1 promoter act	FLuc counter
CCN1C(=O)/C(=C\c2ccc([N+](=O)[O-])s2)C(=O)NC1=S	n	n	n	n	n	8.49µM
COc1ccc(P2(=O)Nc3ccccc3N2)cc1	n	n	n	n	n	7.6µM
Cc1c(OC(=O)N(C)C)ccc2c1O/C(=C\c1ccco1)C2=O	n	x	x	4µM	u	0.48µM
C=C(C)C(=O)OCC1CO1 (stereo not given)	x	x	n	x	x	x
Cc1ccc(NC(=O)c2snnc2C)cc1Cl	n	n	n	n	n	n
O=C1NC(=O)N(c2ccc3c(c2)OCO3)C(=O)/C1=C/c1ccsc1	n	n	n	n	n	19µM
COC(=O)C(O)(c1ccc(NC(=O)Oc2ccccc2)cc1)C(F)(F)F (stereo not given)	n	n	n	n	n	15µM
CC(C)(C)n1cccc1/C=C1\C(=O)NC(=O)N(c2ccccc2)C1=O	n	n	n	n	n	24µM
Cc1ccc(OC(=O)c2ccc(Br)o2)cc1	n	n	n	n	n	4.78µM
CC(=O)[O-].CC(=O)[O-].O.O.O.[Pb+2]	x	x	n	x	x	x
CCN1C(=O)/C(=C/c2ccc3c(c2)CCN3CCCCl)C(=O)NC1=S	u	u	n	n	n	u
CCC12CCN(C)CC1Oc1c(C)cccc12 (stereo not given)	x	x	x	x	x	n
Nc1ccccc1C(=O)OCC(=O)c1ccc2c(c1)OCCO2	u	11µM	n	3.2µM	2.8µM	0.076µM
CN1C(=O)/C(=C\c2ccc(N3CCCCC3)o2)C(=O)NC1=S	5.8µM	n	7.1µM	1.6µM	2.5µM	8.5µM
COc1ccc(C(C)=O)cc1CC(C(=O)c1ccc(Br)cc1)N(C)C (stereo not given)	n	n	n	n	n	n
